In PubChem BioAssay (Tox21):
Where “and” joins values, the source holds several entries; their conditions need not be identical. Identical values can stand only once. Inconclusive results are not listed. Entries that show only a call come without a potency. Unmarked numbers belong to inactive results. Calls of active or inactive are those of the source. Calls follow the shape of the dose curve; as a rule, active = well fitted cell-killing curve with a large enough effect in the repeat runs; inconclusive = weak or mixed curves, or effect the other way; inactive = no such curve, though single readings can be large or run the other way.
Potency is read from the fitted curve at half-maximal effect.

Experiment: qHTS assay to identify small molecule antagonists of the peroxisome proliferator-activated receptor gamma (PPARg) signaling pathway - cell viability counter screen (AID 743194); also: nearly all actives have a fitted effect of over 55% in size
Details: PPARg-bla HEK293H viability, CellTiter-Glo luminescence, 17 h, co-treated with 50 nM rosiglitazone; series mostly up to 62.6 µM
Source text: U.S. Tox21 Program National Center for Advancing Translational Sciences [NCATS] NIH Chemical Genomics Center [NCGC] U.S. Environmental Protection Agency [EPA] National Institutes of Environmental Health Sciences [NIEHS] National Toxicology Program [NTP] U.S. Food and Drug Administration [FDA] Tox21 Assay Overview: The peroxisome proliferator-activated receptors (PPARs) are lipid-activated transcription factors of the nuclear receptor superfamily with three distinct subtypes namely PPAR alpha, PPAR delta (also called PPAR beta) and PPAR gamma (PPARg). All these subtypes heterodimerize with Retinoid X receptor (RXR) and these heterodimers regulate transcription of various genes. PPAR-gamma receptor (glitazone receptor) is involved in the regulation of glucose and lipid metabolism. To identify the compounds that activate PPAR-gamma signaling, GeneBLAzer PPAR gamma UAS-bla HEK293H cell line (Invitrogen, Carlsbad, CA, USA) containing a beta-lactamase reporter gene under the control of an Upstream Activator Sequence (UAS) was used to screen the Tox21 compound library. The cytotoxicity of the Tox21 compound library against the PPARg-bla cell line was tested in parallel by measuring the cell viability using CellTiter-Glo assay in the same wells.
Tox21 Assay Protocol Summary: PPARg-bla cells were dispensed at 3000 cells/5uL/well in 1536-well black wall/clear bottom plates using a Multidrop Combi (Thermo Fisher Scientific, Waltham, MA) dispenser. After the assay plates were incubated at 37 C and 5% CO2 for 5 h, 23 nL of compounds dissolved in DMSO, positive controls or DMSO only was transferred to the assay plate by a Pintool station (Kalypsys, San Diego, CA), followed by addition of 1ul Rosiglitazone (50 nM, final concentration in the wells). The assay plates were incubated at 37 C for 17 h, and then 1 uL of LiveBLAzerTM B/G FRET substrate was added using a Bioraptr Flying Reagent Dispenser (FRD) workstation (Beckman Coulter, Indianapolis, IN, USA). The assay plates were incubated at room temperature for 1 h and fluorescence intensity was measured by an Envision plate reader (PerkinElmer, Shelton, CT). For cell viability readout that measures cytotoxicity, 4 ul/well of CellTiter-Glo reagent was added into the assay plates using a Flying Reagent Dispenser. After 30 min incubation at room temperature, the luminescence intensity in the plates was measured using a ViewLux plate reader (PerkinElmer).
In the case of `CCCCCCCCCCCC(=O)OCC(C)OC(=O)CCCCC(=O)O` (stereo not given), the Potency is reported as “inactive”. With `COCCOc1cc2cc(C(=O)NC3CCN(C(C)C)CC3)n(CC(=O)Nc3ccc(Cl)cn3)c2cn1` the Potency was “inactive”. With `CC(C)CCCCCOC(=O)CCS` the Potency was “inactive”. With `CCCCCCC1CCCC(=O)O1` (stereo not given) the Potency was “inactive”. With `CC(=O)CC(=O)Nc1ccc(S(=O)(=O)O)cc1` the Potency was “inactive”. For `CCC(CC)(CC(=O)Nc1cccc(/C=C/c2nc(C3CCC3)cs2)c1)C(=O)O`, the Potency was “inactive”. In the case of `CN(C)CCN1CCN(c2cccc(Cl)c2)C1=O`, the Potency is reported as “inactive”. In the case of `CCCC(=O)OC(C)(C)Cc1ccccc1`, the Potency is reported as “inactive”. In the case of `Cc1c(F)c(N2CCNC(C)C2)cc2c1c(=O)c(C(=O)O)cn2C1CC1` (stereo not given), the Potency is reported as “inactive”. With `OCC(F)(F)F` the Potency was “inactive”. With `CC(=O)Oc1cc2c(s1)CCN(C(C(=O)C1CC1)c1ccccc1F)C2` (stereo not given) the Potency was “inactive”. In the case of `Cc1nc2n(c(=O)c1CCN1CCC(c3noc4cc(F)ccc34)CC1)CCCC2`, the Potency is reported as “inactive”. In the case of `CC1(C)CCC[C@]2(C)[C@H]3CC(=O)O[C@]3(C)CC[C@@H]12`, the Potency is reported as “inactive”. With `CCCCCCCCCCCCCC[N+](C)(C)Cc1ccccc1` the Potency was 22.2 µM (active) and 29.8 µM (active). With `C=C(CC)C(=O)c1ccc(OCC(=O)O)c(Cl)c1Cl` the Potency was “inactive”. With `[Cl][Pt-2]([Cl])([Cl])[Cl]` the Potency was “inactive”. For `O=C(O)c1cccc(C(F)(F)F)c1`, the Potency was “inactive”. With `O=c1c(O)c(-c2ccc(O)cc2O)oc2cc(O)cc(O)c12` the Potency was “inactive”. With `O=C(O)c1ccc2cc(C(=O)O)ccc2c1` the Potency was “inactive”. Work on `NC[C@H]1O[C@H](O[C@H]2[C@H](O[C@@H]3O[C@H](CO)[C@@H](O)[C@H]3O)C(O)[C@H](N)C[C@@H]2N)[C@H](N)[C@@H](O)[C@@H]1O` (stereo not given in full) yielded an activity change, negative = cytotoxicity of 8.9% [at 13.2 µM]. In the case of `CCn1c2ccccc2c2cc([N+](=O)[O-])ccc21`, the Potency is reported as “inactive”. With `COc1cc(/C=C/c2ccccc2)oc(=O)c1` the Potency was “inactive”. In the case of `Fc1ccc(C(c2ccc(F)cc2)N2CCNCC2)cc1`, the Potency is reported as 26.6 µM (active). In the case of `OC/C=C/CO`, the Potency is reported as “inactive”. In the case of `CC[N+](CC)(CC)CCOC(=O)C(C1CCCC1)C1CCCC1`, the Potency is reported as “inactive”. With `c1ccsc1` the Potency was “inactive”. With `CCCc1ccc(OCC(=O)N2CCN(C(=O)COc3ccc(CCC)cc3OC)CC2)c(OC)c1` the Potency was “inactive”. In the case of `Cc1c(N)cccc1C(F)(F)F`, the Potency is reported as “inactive”. In the case of `OC[C@H]1O[C@H](O[C@H]2O[C@H](CO)[C@@H](O)[C@H](O)[C@H]2O)[C@H](O)[C@@H](O)[C@@H]1O`, the Potency is reported as “inactive”. For `CCCCCCCCCCCCCCCC[N+](C)(C)CC`, the Potency was 17.4 µM (active) and 26.6 µM (active). For `O=[N+]([O-])c1ccc(O)cc1C(F)(F)F`, the Potency was 38.9 µM (active). In the case of `CC1=CCC(=C(C)C)CC1`, the Potency is reported as “inactive”. For `CC(C)(C)CC(C)(C)c1ccc(Nc2ccc(C(C)(C)CC(C)(C)C)cc2)cc1`, the activity change, negative = cytotoxicity was -4.03% [at 5.95 µM]. With `COc1ccc(-c2coc3cc(O)ccc3c2=O)cc1` the Potency was “inactive”. For `CCCC[P+](C)(CCCC)CCCC`, the Potency was “inactive”. For `Cc1cccc(C(=O)O)c1O`, the Potency was “inactive”. For `CCCCOC(=O)CO`, the Potency was “inactive”. With `CN(C)c1ccc(C(=C2C=CC(=[N+](C)C)C=C2)c2ccc(N(C)C)cc2)cc1` the Potency was 1.94 µM (active) and 1.95 µM (active) and 5.96 µM (active). For `Cc1cc(C(C#N)c2ccc(Cl)cc2)c(Cl)cc1NC(=O)c1cc(I)cc(I)c1O` (stereo not given), the Potency was 3.76 µM (active). With `CN(C)C(=O)COC(=O)Cc1ccc(OC(=O)c2ccc(N=C(N)N)cc2)cc1` the Potency was “inactive”.
